For 8 sequences, binding signal results are on record in paper PMC7862700, “An all-to-all approach to the identification of sequence-specific readers for epigenetic DNA modifications on cytosine”.

Common to all, as to assay: DAPPL (digital affinity profiling via proximity ligation, sequencing); 10 mM Tris-HCl pH 7.5, 50 mM NaCl, 1 mM DTT, 4% glycerol, room temperature, 30 min; GST-TFs on glutathione beads, 16-mer random dsDNA library, 0.1% formaldehyde crosslink after washing; high values mean tight binding
Holding throughout (details): protein: recombinant; tags: N-terminal GST; dsDNA, one strand shown

One test addresses T1, ERF (Homo sapiens, UniProt P50548 1-548).
T1 sequence: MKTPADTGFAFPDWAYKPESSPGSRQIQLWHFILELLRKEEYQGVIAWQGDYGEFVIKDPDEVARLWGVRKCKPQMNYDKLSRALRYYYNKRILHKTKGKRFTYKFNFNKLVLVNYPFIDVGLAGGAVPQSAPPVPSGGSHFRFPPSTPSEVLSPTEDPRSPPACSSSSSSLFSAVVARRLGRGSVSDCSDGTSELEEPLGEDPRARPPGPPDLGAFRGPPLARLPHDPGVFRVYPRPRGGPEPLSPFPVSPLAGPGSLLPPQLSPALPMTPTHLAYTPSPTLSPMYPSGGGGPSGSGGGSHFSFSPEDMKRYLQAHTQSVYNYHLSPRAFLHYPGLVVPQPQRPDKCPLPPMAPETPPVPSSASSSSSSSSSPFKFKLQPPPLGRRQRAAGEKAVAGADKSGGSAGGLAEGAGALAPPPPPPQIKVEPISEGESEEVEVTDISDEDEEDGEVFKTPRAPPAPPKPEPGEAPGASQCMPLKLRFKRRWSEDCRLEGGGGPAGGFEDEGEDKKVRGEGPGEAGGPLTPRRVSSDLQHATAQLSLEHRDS
The gist of the method: (§1)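 Pools were built from human transcription factors expressed in yeast as GST fusions, captured on glutathione beads and DNA-barcoded, along with a tag-only sample. Incubation with 200 nmole of a 16-mer random double-stranded DNA library lasted 30 min at room temperature in Tris/NaCl/DTT/glycerol buffer, and was followed by washing, 0.1% formaldehyde crosslinking, proximity ligation, PCR amplification and Illumina NextSeq500 sequencing. Binding signal is the quotient of each hexamer's read frequency for a factor and its frequency for the tag-only sample.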

The next test deals with T2, ETV3L (Homo sapiens, UniProt Q6ZN32 1-361).
T2 sequence: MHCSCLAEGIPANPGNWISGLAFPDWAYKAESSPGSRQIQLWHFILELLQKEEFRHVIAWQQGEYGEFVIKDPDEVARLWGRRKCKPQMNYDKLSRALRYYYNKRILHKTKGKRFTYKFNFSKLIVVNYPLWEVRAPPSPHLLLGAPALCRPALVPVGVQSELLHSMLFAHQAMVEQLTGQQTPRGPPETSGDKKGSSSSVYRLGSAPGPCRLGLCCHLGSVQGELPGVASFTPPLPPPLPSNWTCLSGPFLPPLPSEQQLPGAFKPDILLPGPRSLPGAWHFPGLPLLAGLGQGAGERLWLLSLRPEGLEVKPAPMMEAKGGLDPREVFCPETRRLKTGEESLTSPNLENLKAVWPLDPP
The method, boiled down: as §1

For another test, the target named is T3, ETS2 (Homo sapiens, UniProt P15036 1-469).
T3 sequence: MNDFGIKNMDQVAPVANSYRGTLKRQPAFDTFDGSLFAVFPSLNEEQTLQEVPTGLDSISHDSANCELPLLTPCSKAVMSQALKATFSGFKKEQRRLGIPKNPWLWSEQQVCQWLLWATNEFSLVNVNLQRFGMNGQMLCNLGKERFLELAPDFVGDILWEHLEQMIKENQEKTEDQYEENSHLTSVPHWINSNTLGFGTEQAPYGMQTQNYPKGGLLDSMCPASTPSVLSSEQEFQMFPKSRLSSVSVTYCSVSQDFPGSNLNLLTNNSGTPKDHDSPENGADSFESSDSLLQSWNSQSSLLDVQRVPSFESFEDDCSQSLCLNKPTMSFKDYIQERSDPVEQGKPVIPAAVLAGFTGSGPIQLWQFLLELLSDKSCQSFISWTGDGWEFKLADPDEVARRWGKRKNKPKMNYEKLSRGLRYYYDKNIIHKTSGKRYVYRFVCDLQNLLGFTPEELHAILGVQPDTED
The gist of the method:
as §1

Another test concerns the target T4, SPDEF (Homo sapiens, UniProt O95238 1-335).
T4 sequence: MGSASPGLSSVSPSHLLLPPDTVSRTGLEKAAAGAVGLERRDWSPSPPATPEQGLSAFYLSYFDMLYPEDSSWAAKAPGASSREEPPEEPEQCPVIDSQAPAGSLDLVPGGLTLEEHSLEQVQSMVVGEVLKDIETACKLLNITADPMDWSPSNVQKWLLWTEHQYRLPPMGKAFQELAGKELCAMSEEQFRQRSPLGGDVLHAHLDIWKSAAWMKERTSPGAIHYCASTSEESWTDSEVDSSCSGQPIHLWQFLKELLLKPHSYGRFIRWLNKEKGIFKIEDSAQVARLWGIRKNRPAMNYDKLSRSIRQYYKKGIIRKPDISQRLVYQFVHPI
The method, boiled down: as §1

A further test addresses T5, ETV7 (Homo sapiens, UniProt Q9Y603 1-341).
T5 sequence: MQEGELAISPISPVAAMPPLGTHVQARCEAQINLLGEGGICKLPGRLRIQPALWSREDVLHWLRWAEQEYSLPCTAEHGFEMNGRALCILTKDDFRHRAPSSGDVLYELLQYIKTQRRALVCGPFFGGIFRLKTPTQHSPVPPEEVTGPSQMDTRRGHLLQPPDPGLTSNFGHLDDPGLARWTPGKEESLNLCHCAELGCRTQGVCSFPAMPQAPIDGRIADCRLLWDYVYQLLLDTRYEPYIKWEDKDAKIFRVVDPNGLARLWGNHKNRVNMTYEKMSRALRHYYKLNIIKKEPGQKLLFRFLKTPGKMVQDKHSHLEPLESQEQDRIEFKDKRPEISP
The gist of the method: as §1

A further test deals with T6, ELF5 (Homo sapiens, UniProt Q9UKW6-2 1-255).
T6 sequence: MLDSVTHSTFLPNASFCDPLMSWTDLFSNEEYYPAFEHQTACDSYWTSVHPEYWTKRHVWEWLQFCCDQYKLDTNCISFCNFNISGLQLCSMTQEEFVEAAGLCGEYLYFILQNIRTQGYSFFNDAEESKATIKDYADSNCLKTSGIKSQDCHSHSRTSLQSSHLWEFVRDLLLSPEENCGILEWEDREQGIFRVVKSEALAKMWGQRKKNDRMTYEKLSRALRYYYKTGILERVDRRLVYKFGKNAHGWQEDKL
The gist of the method: as §1

The next test addresses T7, ETV3 (Homo sapiens, UniProt P41162-2 1-143).
T7 sequence: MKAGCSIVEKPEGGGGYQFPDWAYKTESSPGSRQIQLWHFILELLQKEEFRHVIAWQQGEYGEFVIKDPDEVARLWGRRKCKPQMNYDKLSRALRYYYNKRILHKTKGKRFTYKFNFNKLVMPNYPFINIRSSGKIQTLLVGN
The method, boiled down: as §1

The target of the next test is ETV6 (Homo sapiens, UniProt P41212 1-452). The gist of the method: as §1
Chain of ETV6 (P41212 whole entry): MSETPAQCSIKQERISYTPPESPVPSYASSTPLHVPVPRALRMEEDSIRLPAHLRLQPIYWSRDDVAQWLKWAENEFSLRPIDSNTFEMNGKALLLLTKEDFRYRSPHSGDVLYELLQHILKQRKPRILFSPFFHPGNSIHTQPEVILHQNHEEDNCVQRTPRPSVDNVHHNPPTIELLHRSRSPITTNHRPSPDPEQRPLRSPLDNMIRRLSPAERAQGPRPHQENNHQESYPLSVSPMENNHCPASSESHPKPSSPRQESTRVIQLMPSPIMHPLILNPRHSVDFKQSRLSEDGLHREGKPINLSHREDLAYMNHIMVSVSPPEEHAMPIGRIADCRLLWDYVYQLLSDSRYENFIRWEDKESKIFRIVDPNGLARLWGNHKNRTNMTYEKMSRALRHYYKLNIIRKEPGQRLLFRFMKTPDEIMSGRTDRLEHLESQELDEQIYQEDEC

Turning to AATGAG, the binding signal was 1.2 fold enrichment (6-mer frequency, TF over GST control) with ERF; 1.1 fold enrichment (6-mer frequency, TF over GST control) with ETV3L; 1.2 fold enrichment (6-mer frequency, TF over GST control) with ETS2; 1.01 fold enrichment (6-mer frequency, TF over GST control) in the test with SPDEF; 1.15 fold enrichment (6-mer frequency, TF over GST control) with ETV7; 1.17 fold enrichment (6-mer frequency, TF over GST control) with ELF5. For the same sequence, the binding signal with ETV3 is 1.13 fold enrichment (6-mer frequency, TF over GST control); with ETV6, 1.32 fold enrichment (6-mer frequency, TF over GST control).

Regarding ATTTCA, the binding signal is 1.22 fold enrichment (6-mer frequency, TF over GST control) with ERF; 1.16 fold enrichment (6-mer frequency, TF over GST control) with ETV3L; 1.22 fold enrichment (6-mer frequency, TF over GST control) with ETS2; 1.28 fold enrichment (6-mer frequency, TF over GST control) in the test with SPDEF; 1.13 fold enrichment (6-mer frequency, TF over GST control) with ETV7; 1.25 fold enrichment (6-mer frequency, TF over GST control) in the test with ELF5. For the same sequence, the binding signal with ETV3 was 1.23 fold enrichment (6-mer frequency, TF over GST control); with ETV6, 1.27 fold enrichment (6-mer frequency, TF over GST control).

On to ATCAAC, for which the binding signal was 1.15 fold enrichment (6-mer frequency, TF over GST control) with ERF; 1.23 fold enrichment (6-mer frequency, TF over GST control) with ETV3L; 1.18 fold enrichment (6-mer frequency, TF over GST control) with ETS2; 1.06 fold enrichment (6-mer frequency, TF over GST control) with SPDEF; 1.02 fold enrichment (6-mer frequency, TF over GST control) in the test with ETV7; 1.02 fold enrichment (6-mer frequency, TF over GST control) with ELF5. The binding signal was 1.12 fold enrichment (6-mer frequency, TF over GST control) with ETV3 and 1.1 fold enrichment (6-mer frequency, TF over GST control) in the test with ETV6.

On to ACTTTG, for which the binding signal was 1.25 fold enrichment (6-mer frequency, TF over GST control) with ERF; 1.2 fold enrichment (6-mer frequency, TF over GST control) with ETV3L; 1.18 fold enrichment (6-mer frequency, TF over GST control) with ETS2; 1.14 fold enrichment (6-mer frequency, TF over GST control) in the test with SPDEF; 1.11 fold enrichment (6-mer frequency, TF over GST control) with ETV7; 1.25 fold enrichment (6-mer frequency, TF over GST control) with ELF5. Besides, the binding signal in the test with ETV3 is 1.42 fold enrichment (6-mer frequency, TF over GST control); in the test with ETV6, 1.18 fold enrichment (6-mer frequency, TF over GST control).

With TGATGG, the binding signal in the test with ERF was 1.27 fold enrichment (6-mer frequency, TF over GST control); with ETV3L, 1.16 fold enrichment (6-mer frequency, TF over GST control); with ETS2 it was 1.22 fold enrichment (6-mer frequency, TF over GST control); with SPDEF it was 1.09 fold enrichment (6-mer frequency, TF over GST control); with ETV7 it was 1.24 fold enrichment (6-mer frequency, TF over GST control); with ELF5, 1.26 fold enrichment (6-mer frequency, TF over GST control). Besides, the binding signal with ETV3 was 1.2 fold enrichment (6-mer frequency, TF over GST control); with ETV6, 1.21 fold enrichment (6-mer frequency, TF over GST control).

Consider TTACAT, for which the binding signal with ERF was 1.41 fold enrichment (6-mer frequency, TF over GST control); in the test with ETV3L, 1.26 fold enrichment (6-mer frequency, TF over GST control); with ETS2, 1.34 fold enrichment (6-mer frequency, TF over GST control); with SPDEF, 1.41 fold enrichment (6-mer frequency, TF over GST control); with ETV7, 1.2 fold enrichment (6-mer frequency, TF over GST control); with ELF5 it was 1.35 fold enrichment (6-mer frequency, TF over GST control). Besides, the binding signal is 1.3 fold enrichment (6-mer frequency, TF over GST control) with ETV3 and 1.27 fold enrichment (6-mer frequency, TF over GST control) in the test with ETV6.

In the case of CTGATT, the binding signal was 1.21 fold enrichment (6-mer frequency, TF over GST control) in the test with ERF; 1.26 fold enrichment (6-mer frequency, TF over GST control) with ETV3L; 1.26 fold enrichment (6-mer frequency, TF over GST control) with ETS2; 1.21 fold enrichment (6-mer frequency, TF over GST control) with SPDEF; 1.24 fold enrichment (6-mer frequency, TF over GST control) in the test with ETV7; 1.19 fold enrichment (6-mer frequency, TF over GST control) with ELF5. Moreover, the binding signal is 1.17 fold enrichment (6-mer frequency, TF over GST control) with ETV3 and 1.17 fold enrichment (6-mer frequency, TF over GST control) with ETV6.

On to ATGAAT, for which the binding signal in the test with ERF was 1.16 fold enrichment (6-mer frequency, TF over GST control); with ETV3L, 1.14 fold enrichment (6-mer frequency, TF over GST control); with ETS2, 1.17 fold enrichment (6-mer frequency, TF over GST control); with SPDEF it was 1.06 fold enrichment (6-mer frequency, TF over GST control); with ETV7, 1.19 fold enrichment (6-mer frequency, TF over GST control); in the test with ELF5 it was 1.09 fold enrichment (6-mer frequency, TF over GST control). The binding signal in the test with ETV3 is 1.2 fold enrichment (6-mer frequency, TF over GST control); with ETV6, 1.15 fold enrichment (6-mer frequency, TF over GST control).
